Whole data set: some 33,000 sequences, median “E-score (-0.5 to 0.5)” near -0.01, cut for the highest 2% near 0.26. The entries come from a sample that favours the highest values as a whole.
These sequences were tested against Ste12 (UniProt P13574) (assay: PBM E-score (8-mer binding enrichment) (E-score (-0.5 to 0.5)); higher = stronger / more preferred TF binding). Conditions: protein concentration: 200 nM; construct: GST-DNA-binding domain.
Procedure, shortened: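 PURExpress in vitro transcription/translation supplied GST-tagged yeast transcription factors, either full-length or DNA-binding domain. Applied at about 100-200 nM to universal all-10-mer Agilent arrays double-stranded by primer extension, the bound protein was detected with fluorescent anti-GST. E-scores, modified Wilcoxon-Mann-Whitney statistics, were given by the Universal PBM Analysis Suite to ungapped eight-base words pooled with their reverse complements after masliner normalisation.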

UniProt P13574, sequence (P13574 whole entry, the tested form may be a part): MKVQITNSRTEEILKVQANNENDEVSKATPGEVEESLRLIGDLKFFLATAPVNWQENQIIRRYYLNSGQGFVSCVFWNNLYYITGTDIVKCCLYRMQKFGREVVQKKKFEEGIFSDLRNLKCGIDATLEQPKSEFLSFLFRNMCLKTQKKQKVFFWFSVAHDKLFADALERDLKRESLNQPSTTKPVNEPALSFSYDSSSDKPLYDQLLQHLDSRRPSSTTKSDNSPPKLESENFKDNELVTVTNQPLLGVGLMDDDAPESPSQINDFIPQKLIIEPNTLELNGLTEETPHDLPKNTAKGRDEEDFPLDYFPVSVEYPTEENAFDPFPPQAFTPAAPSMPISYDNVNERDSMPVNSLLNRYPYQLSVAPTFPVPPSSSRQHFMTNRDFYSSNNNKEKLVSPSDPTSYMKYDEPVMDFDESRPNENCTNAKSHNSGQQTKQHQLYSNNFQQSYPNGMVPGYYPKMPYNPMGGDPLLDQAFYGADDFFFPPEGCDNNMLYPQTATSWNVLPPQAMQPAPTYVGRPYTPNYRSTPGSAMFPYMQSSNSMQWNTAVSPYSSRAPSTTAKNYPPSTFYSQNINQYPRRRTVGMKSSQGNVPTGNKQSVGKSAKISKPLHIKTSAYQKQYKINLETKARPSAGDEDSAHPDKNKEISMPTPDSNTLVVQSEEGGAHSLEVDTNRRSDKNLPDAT

| Sequence | PBM E-score |
| --- | --- |
| CCCGACGA | 0.284 |
| CCAAGGGC | -0.139 |
| GTATCAGA | 0.119 |
| CACTTTGA | -0.032 |
| ATACACAG | -0.054 |
| ATTTGTTC | 0.266 |
| AATTTACC | 0.137 |
| AAAACTCG | 0.125 |
| GCCGACGA | 0.17 |
| AGATGAAG | 0.102 |
| CTTTTATA | 0.0308 |
| CTTCACAA | -0.0638 |
| GGTTACTA | 0.0972 |
| CAATACCC | -0.00702 |
| CCCGATAG | 0.0566 |
| GCTTGAAA | 0.198 |
| AAAGTGGG | 0.182 |
| ACTACTTC | -0.0884 |
| ATCCGATG | 0.277 |
| ATTTGTAG | 0.127 |
| ACAGTTGC | -0.0387 |
| ATCACTAC | -0.117 |
| CCGCCAGG | -0.206 |
| TTCTCAAA | 0.291 |

| Sequence | PBM E-score |
| --- | --- |
| ACATCTTA | -0.0589 |
| GCCGCCCC | 0.307 |
| CTGTGAGA | -0.0675 |
| GGTTACAA | 0.284 |
| TCCATAAA | 0.11 |
| ATGTTTGA | 0.337 |
| ATTTTAAG | 0.161 |
| CAAACTTA | 0.276 |
| GTTGAAAC | 0.399 |
| ACTGAGGG | -0.101 |
| ACAGGATG | 0.0588 |
| AGGAAAAA | 0.16 |
| ATTTTTTA | 0.331 |
| CTAATATA | 0.0456 |
| CACAACTA | 0.153 |
| ACAAATTA | 0.263 |
| ATGTTTTA | 0.374 |
| ACTGGTCC | -0.0777 |
| ACCTGCAA | -0.0499 |
| CGTGTTTA | 0.0319 |
| AAACCTTC | -0.0506 |
| TTGTGAAA | 0.342 |
| GCCGAACC | 0.0313 |
| CGCGCGGA | 0.0633 |

| Sequence | PBM E-score |
| --- | --- |
| CGATCTTC | -0.0861 |
| TAGAGAAA | 0.0197 |
| ATGTTCCA | 0.18 |
| AATCAGAG | 0.0937 |
| TTTAAAAA | 0.184 |
| AGCATCTG | -0.159 |
| CGTAACAG | 0.205 |
| CATTCGAA | 0.11 |
| ACAGACTG | 0.0359 |
| AAACACAC | 0.243 |
| ATAGGGCA | -0.109 |
| CGCAGAAC | -0.122 |
| AATTTCAT | 0.0623 |
| CCGAATAG | -0.0705 |
| ACCCAGAT | 0.0125 |
| AAAAATCT | 0.318 |
| CCAGGAGA | -0.24 |
| AGACCACA | -0.0546 |
| AATTAAGT | 0.118 |
| AACGAAAT | 0.169 |
| AAATGATA | 0.292 |
| ACATGAAC | 0.0476 |
| AATGGGAG | 0.021 |
| GAAACAAA | 0.345 |

| Sequence | PBM E-score |
| --- | --- |
| TCCCAGAA | -0.0433 |
| CCCCCGCC | -0.0801 |
| CGGGGAAA | 0.272 |
| GATACATC | 0.0608 |
| GAAAGCTC | -0.201 |
| TGTAACAA | 0.333 |
| GTTTCGGA | 0.334 |
| AAAAAATT | 0.197 |
| CGCGTACC | -0.113 |
| GATAAAAA | 0.277 |
| TAGTGACA | -0.0814 |
| GTATTAAA | 0.166 |
| ATTTATAA | 0.267 |
| AGAAGACT | -0.22 |
| TCCACCCA | -0.0525 |
| CATTTATC | 0.0356 |
| TACCAGAA | 0.253 |
| ACTGTTTG | 0.188 |
| AGGGCCAC | -0.202 |
| CCGTTTCC | 0.139 |
| GCCAATGA | -0.228 |
| ACATATTA | 0.193 |
| GTATCAAC | 0.122 |
| AAATATAT | 0.273 |

From the supplement of paper PMC3334620
